Values joined by “and” are separate entries in the source; they are usually repeats but may differ in a detail not shown here. Identical values can stand only once. Out of some 5,500 compounds screened, about 2,000 (36%) were called active. About 18% were inconclusive and are not listed. The list shows a part of the results. A number with no mark means an inactive call. Cut-off read from the data, not from the text of the source: active = normalized growth mostly below about 0.91 (no sharp cut-off); inconclusive = no clear call, values can overlap the other calls; inactive = mostly above about 0.92.
Assay: chemical genetic growth profiling, strain panel (AID 1159580);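 note: tested at 20 µM; growth read once vehicle control cultures reached saturation at 30 °C; 1 = growth at the plate median or of vehicle wells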
Conditions: S. cerevisiae deletion strains, growth OD

Structure (SMILES): CCOP(=S)(OCC)Oc1ccc2c(C)c(Cl)c(=O)oc2c1
- normalized growth (locus YAL013W, strain DEP1, stronger effect = lower value): 0.987
- normalized growth (locus YAL021C, strain ccr4, stronger effect = lower value): 0.997
- normalized growth (locus YAL026C, strain drs2, stronger effect = lower value): 0.96
- normalized growth (locus YAL030W, strain snc1, stronger effect = lower value): 0.976
- normalized growth (locus YBL061C, strain skt5, stronger effect = lower value): 0.96
- normalized growth (locus YBR009C, strain hhf1, stronger effect = lower value): 0.982
- normalized growth (locus YBR021W, strain FUR4, stronger effect = lower value): 0.97
- normalized growth (locus YBR023C, strain chs3, stronger effect = lower value): 0.944
- normalized growth (locus YBR171W, strain sec66, stronger effect = lower value): 0.939
- normalized growth (locus YBR229C, strain ROT2, stronger effect = lower value): 0.955
- normalized growth (locus YBR231C, strain swc5, stronger effect = lower value): 0.979
- normalized growth (locus YBR279W, strain paf1, stronger effect = lower value): 0.971
- normalized growth (locus YCL011C, strain gbp2, stronger effect = lower value): 0.906 (active)
- normalized growth (locus YCL016C, strain dcc1, stronger effect = lower value): 0.984
- normalized growth (locus YCL029C, strain bik1, stronger effect = lower value): 0.984
- normalized growth (locus YCL061C, strain MRC1, stronger effect = lower value): 0.96
- normalized growth (locus YCL069W, strain vba3, stronger effect = lower value): 0.957
- normalized growth (locus YCR088W, strain abp1, stronger effect = lower value): 0.964
- normalized growth (locus YDL005C, strain med2, stronger effect = lower value): 0.959
- normalized growth (locus YDL035C, strain GPR1, stronger effect = lower value): 0.978
- normalized growth (locus YDL040C, strain nat1, stronger effect = lower value): 0.964
- normalized growth (locus YDL074C, strain BRE1, stronger effect = lower value): 0.907
- normalized growth (locus YDL101C, strain DUN1, stronger effect = lower value): 0.975
- normalized growth (locus YDL134C, strain PPH21, stronger effect = lower value): 0.981
- normalized growth (locus YDL185W, strain tfp1, stronger effect = lower value): 0.957
- normalized growth (locus YDL192W, strain arf1, stronger effect = lower value): 0.975
- normalized growth (locus YDR001C, strain nth1, stronger effect = lower value): 0.977
- normalized growth (locus YDR069C, strain doa4, stronger effect = lower value): 0.938
- normalized growth (locus YDR101C, strain arx1, stronger effect = lower value): 0.983
- normalized growth (locus YDR137W, strain rgp1, stronger effect = lower value): 0.939
- normalized growth (locus YDR150W, strain NUM1, stronger effect = lower value): 0.982
- normalized growth (locus YDR159W, strain sac3, stronger effect = lower value): 0.901
- normalized growth (locus YDR162C, strain NBP2, stronger effect = lower value): 0.92
- normalized growth (locus YDR195W, strain ref2): 1.03
- normalized growth (locus YDR297W, strain sur2, stronger effect = lower value): 0.988
- normalized growth (locus YDR318W, strain mcm21, stronger effect = lower value): 0.976
- normalized growth (locus YDR334W, strain swr1, stronger effect = lower value): 0.961
- normalized growth (locus YDR335W, strain msn5, stronger effect = lower value): 0.975
- normalized growth (locus YDR388W, stronger effect = lower value): 0.98
- normalized growth (locus YDR392W, strain spt3, stronger effect = lower value): 0.836
- normalized growth (locus YDR502C, strain sam2, stronger effect = lower value): 0.984
- normalized growth (locus YEL003W, strain gim4, stronger effect = lower value): 0.953
- normalized growth (locus YEL037C, strain rad23, stronger effect = lower value): 0.962
- normalized growth (locus YEL061C, strain CIN8 (second series), stronger effect = lower value): 0.962
- normalized growth (locus YEL061C, strain CIN8, stronger effect = lower value): 0.979
- normalized growth (locus YER015W, strain faa2, stronger effect = lower value): 0.966
- normalized growth (locus YER016W, strain bim1, stronger effect = lower value): 0.97
- normalized growth (locus YER110C, stronger effect = lower value): 0.977
- normalized growth (locus YER111C, strain swi4, stronger effect = lower value): 0.975
- normalized growth (locus YER155C, strain BEM2 (second series), stronger effect = lower value): 0.959
- normalized growth (locus YER155C, strain BEM2, stronger effect = lower value): 0.998
- normalized growth (locus YER167W, strain BCK2, stronger effect = lower value): 0.99
- normalized growth (locus YFR010W, strain ubp6, stronger effect = lower value): 0.942
- normalized growth (locus YGL078C, strain dbp3, stronger effect = lower value): 0.984
- normalized growth (locus YGL086W, strain mad1, stronger effect = lower value): 0.989
- normalized growth (locus YGL167C, strain pmr1, stronger effect = lower value): 0.956
- normalized growth (locus YGL173C, strain kem1, stronger effect = lower value): 0.956
- normalized growth (locus YGL227W, strain vid30, stronger effect = lower value): 0.961
- normalized growth (locus YGL240W, strain doc1, stronger effect = lower value): 0.933
- normalized growth (locus YGL248W, strain PDE1, stronger effect = lower value): 0.957
- normalized growth (locus YGL253W, strain hxk2, stronger effect = lower value): 0.903 (active)
- normalized growth (locus YGR078C, strain PAC10, stronger effect = lower value): 0.973
- normalized growth (locus YGR135W, strain pre9, stronger effect = lower value): 0.97
- normalized growth (locus YGR229C, strain SMI1, stronger effect = lower value): 0.947
- normalized growth (locus YGR252W, strain gcn5, stronger effect = lower value): 0.937
- normalized growth (locus YHR013C, strain ard1, stronger effect = lower value): 0.968
- normalized growth (locus YHR027C, strain rpn1, stronger effect = lower value): 1
- normalized growth (locus YHR030C, strain SLT2, stronger effect = lower value): 0.986 and 1.02
- normalized growth (locus YHR079C, strain IRE1 (second series), stronger effect = lower value): 0.988
- normalized growth (locus YHR079C, strain IRE1, stronger effect = lower value): 1
- normalized growth (locus YHR094C, strain hxt1, stronger effect = lower value): 0.985
- normalized growth (locus YHR129C, strain ARP1, stronger effect = lower value): 0.983
- normalized growth (locus YHR142W, strain chs7, stronger effect = lower value): 0.912
- normalized growth (locus YHR200W, strain rpn10, stronger effect = lower value): 0.984
- normalized growth (locus YIL066C, strain RNR3, stronger effect = lower value): 0.961
- normalized growth (locus YIL073C, strain SPO22, stronger effect = lower value): 0.988
- normalized growth (locus YIL125W, strain kgd1, stronger effect = lower value): 0.981
- normalized growth (locus YIR030C, strain dcg1, stronger effect = lower value): 0.989
- normalized growth (locus YJL092W, strain hpr5, stronger effect = lower value): 0.944
- normalized growth (locus YJL095W, strain BCK1 (second series), stronger effect = lower value): 0.96
- normalized growth (locus YJL095W, strain BCK1, stronger effect = lower value): 0.958 and 1.02
- normalized growth (locus YJL115W, strain asf1, stronger effect = lower value): 0.962
- normalized growth (locus YJL129C, strain trk1, stronger effect = lower value): 0.942
- normalized growth (locus YJL134W, strain LCB3, stronger effect = lower value): 0.971
- normalized growth (locus YJL154C, strain vps35, stronger effect = lower value): 0.985
- normalized growth (locus YJL164C, strain tpk1, stronger effect = lower value): 0.974
- normalized growth (locus YJL166W, strain qcr8, stronger effect = lower value): 0.935
- normalized growth (locus YJL168C, strain set2, stronger effect = lower value): 0.986
- normalized growth (locus YJL187C, strain SWE1 (second series), stronger effect = lower value): 0.981
- normalized growth (locus YJL187C, strain SWE1, stronger effect = lower value): 0.964
- normalized growth (locus YJR043C, strain POL32, stronger effect = lower value): 0.996
- normalized growth (locus YJR066W, strain TOR1, stronger effect = lower value): 0.967

— PubChem BioAssay AID1159580 (chemical genetic matrix, 2015)
